Reference: publication PMC4336329 (PLoS ONE, 2015)
About 14,000 (4.5%) of roughly 310,000 compounds showed an effect of 50% or more. The effect is printed as a negative number. What follows is part of a selection rich in strong results, with near analogues and random picks from the rest.

Each compound was assayed against human ether-à-go-go-related gene (hERG) potassium channel (human, UniProt Q12809) (assay: primary screen, population patch clamp on CHO cells stably expressing hERG; higher = less effect of the substance).
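Also: peak tail current of the secondary pulse compared with the same well before compound.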

Sequence of human ether-à-go-go-related gene (hERG) potassium channel (Q12809 whole entry, looked up): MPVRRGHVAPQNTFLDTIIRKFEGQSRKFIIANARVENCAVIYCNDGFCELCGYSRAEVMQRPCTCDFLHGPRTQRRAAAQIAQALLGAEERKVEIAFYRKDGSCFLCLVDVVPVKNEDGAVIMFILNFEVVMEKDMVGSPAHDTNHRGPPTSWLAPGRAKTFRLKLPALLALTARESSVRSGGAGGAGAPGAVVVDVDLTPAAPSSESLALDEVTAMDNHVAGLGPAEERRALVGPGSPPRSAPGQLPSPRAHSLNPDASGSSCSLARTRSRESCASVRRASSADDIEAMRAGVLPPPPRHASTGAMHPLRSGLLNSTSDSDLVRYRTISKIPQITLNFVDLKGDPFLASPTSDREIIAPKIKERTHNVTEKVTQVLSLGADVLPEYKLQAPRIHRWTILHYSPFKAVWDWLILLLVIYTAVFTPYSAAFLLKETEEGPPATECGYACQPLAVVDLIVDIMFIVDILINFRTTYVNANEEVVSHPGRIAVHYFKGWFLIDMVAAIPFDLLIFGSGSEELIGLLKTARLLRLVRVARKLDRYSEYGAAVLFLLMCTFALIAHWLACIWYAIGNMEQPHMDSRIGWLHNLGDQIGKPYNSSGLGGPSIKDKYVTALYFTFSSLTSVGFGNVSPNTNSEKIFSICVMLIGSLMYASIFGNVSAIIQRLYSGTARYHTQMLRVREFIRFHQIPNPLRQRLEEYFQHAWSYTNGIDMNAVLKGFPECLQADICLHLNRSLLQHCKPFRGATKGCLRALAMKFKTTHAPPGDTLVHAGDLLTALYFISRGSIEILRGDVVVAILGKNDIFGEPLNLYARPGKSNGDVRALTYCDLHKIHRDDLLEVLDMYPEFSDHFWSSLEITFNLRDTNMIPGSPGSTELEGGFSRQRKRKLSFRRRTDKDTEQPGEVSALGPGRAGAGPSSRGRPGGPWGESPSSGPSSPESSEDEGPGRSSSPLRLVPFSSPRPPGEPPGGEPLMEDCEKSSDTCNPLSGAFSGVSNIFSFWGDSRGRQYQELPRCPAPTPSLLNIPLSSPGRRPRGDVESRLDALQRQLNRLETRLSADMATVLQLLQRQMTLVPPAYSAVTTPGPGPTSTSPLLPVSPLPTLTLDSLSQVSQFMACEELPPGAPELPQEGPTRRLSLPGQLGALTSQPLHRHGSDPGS

SMILES	hERG current change (%, negative = inhibition) at 10uM
CC1CCc2[nH]c3ccc(C(=O)N(C)CC(=O)Nc4ccccc4C(F)(F)F)cc3c2C1 (stereo not shown)	4.13%
CC(=O)N1CCN(C(=O)COc2ccc(Br)cc2)CC1	-17.8%
CCn1cc(C(=O)NCc2ccccc2OC)c(=O)c2ccc(C)nc21	17.6%
O=C(NNC(=O)C1CC1)Nc1ccc(Cl)cc1	6.38%
Nc1ccc(S(=O)(=O)Nc2nc(-c3ccccc3)cc(-c3ccccc3)n2)cc1	21.6%
NC(=O)CSc1oc(-c2ccc(F)cc2)nc1S(=O)(=O)c1ccccc1	-8.24%
Cc1nnsc1S(=O)c1ccc(Br)cc1 (stereo not shown)	-1.16%
O=C(Nc1nnc(-c2ccccc2Cl)s1)C1CCN(S(=O)(=O)c2ccc(Cl)cc2)CC1	28.1%
O=C(NN1C(=O)/C(=C/C=C/c2ccco2)SC1=S)c1ccncc1	15.3%
O=C(c1ccc(Cl)cc1)N(Cc1cccs1)C1CCS(=O)(=O)C1 (stereo not shown)	-24.4%
CCOc1cccc(C=NCCc2ccc(OC)c(OC)c2)c1O	12.4%
CC1CCN(CCC(=O)Nc2ccc(Br)cc2)CC1.Cl	-54.6%
CC(=O)N1CCC(=NNc2ncc(C(F)(F)F)cc2Cl)CC1	2.73%
Cc1c(C(=O)NCc2cccnc2)sc2nc(-c3ccccc3)cn12	-55.2%
Cc1sc2ncnc(N3CCC(C(=O)N(C)CC(=O)Nc4ccccc4Br)CC3)c2c1C	-65.8%
O=C(Oc1ccc2ccccc2c1)c1cncc(Br)c1	-11.6%
CCCn1ncc(CN2CCCC(C(=O)c3cccc(OC(C)C)c3)C2)c1C (stereo not shown)	-48.8%
O=C(Nc1ccc(Oc2ccccc2)cc1)C1CCN(c2ncccn2)CC1	0.064%
CN(C(=O)c1ccno1)c1nnc(-c2cnccn2)s1	6.99%
CC(=O)c1ccc(NC(=O)CO/N=C(\C)c2cccs2)cc1	-8.22%
Cc1n[nH]c(C)c1CCN.Cl	12.9%

SMILES	hERG current change (%, negative = inhibition) at 10uM
c1ccc(-c2nc(-n3ccnc3)nc(-n3ccnc3)n2)cc1	-69.4%
CC(C)(C)c1ccc(C(=O)N2CCC(=O)N(C(CO)Cc3ccccc3)CC2)cc1 (stereo not shown)	-16.7%
CCOC(=O)C1=C(C)N(C)C(=O)NC1c1ccccc1OC (stereo not shown)	-12.1%
CCN(CC)c1ccc(NC(=O)c2ccccc2F)cc1	-9.39%
Br.O=C(N=c1nc2ccccn2s1)c1ccccc1	14.1%
Cc1cc(C(=O)CN2C(=O)CN(C)C2=O)c(C)n1-c1cccc(S(=O)(=O)N2CCOCC2)c1	-49.8%
O=C(NCCc1ccccc1Cl)C1CCC(=O)N(CCCc2ccccc2)C1 (stereo not shown)	-34.1%
Cc1c(C(=O)Nc2ccccc2)c2cc(O)ccc2n1Cc1ccccc1	4.2%
CCOC(=O)C1CCCN(C2=NC(=O)/C(=C/c3ccc(OC)c(OC)c3)S2)C1 (stereo not shown)	-22.8%
Cc1cccc(C)c1NC(=O)N1C2CCC1CC(O)(c1cccnc1)C2 (stereo not shown)	20.2%
Cl.N=c1n(Cc2ccccc2)c2ccccc2n1CC(O)COc1ccccc1 (stereo not shown)	-74.6%
CCCn1c(N)c(N(CCOC)C(=O)c2cc(C)cc(C)c2)c(=O)[nH]c1=O	16.4%
COc1ccc(C(=O)Nc2ccc3nc(N4CCN(C)CC4)cc(C)c3c2)c(OC)c1	-0.388%
O=C(Nc1ccc(OC(F)F)cc1)c1cc(S(=O)(=O)N2CCCCC2)ccc1N1CCOCC1	-65.8%
Cc1cc2c(NC(=O)Nc3ccc(F)cc3)cccc2nn1	8.16%
Cc1ccc(OCCCCNC2CCCCC2)c(C)c1.O=C(O)C(=O)O	-42.8%
COc1ccc(NC(=O)c2ccc(-n3cncn3)c([N+](=O)[O-])c2)cc1OC	-2.52%
CCOC(=O)C1=C(SCC(=O)Nc2ccccc2)NC(=O)C(C#N)C12CCCCC2 (stereo not shown)	-5.43%
CC(C)CCN1C(=O)c2ccccc2C1C(=O)NCc1cccnc1 (stereo not shown)	-16.1%
O=C(COc1ccccc1Br)NCCc1nc2ccccc2[nH]1	-65.3%
CCC(C)NC(=O)CCc1nnc2ccc(N3CCC(C)CC3)nn12 (stereo not shown)	3.66%

SMILES	hERG current change (%, negative = inhibition) at 10uM
Clc1ccc(-c2ccnc(Oc3ccc4ccccc4c3)n2)cc1	7.34%
O=C(COC(=O)CNC(=O)c1ccco1)Nc1ccccc1OC(F)F	11.6%
CCOc1cccc(C(=O)Nc2ccccc2N2CCN(C(=O)C(C)C)CC2)c1	-70%
CCC(CC)C(=O)Nc1cccc(C(=O)Nc2ccc(S(N)(=O)=O)cc2)c1	10.8%
Cl.O=C(O)c1cc(S(=O)(=O)N2CCN(C(c3ccccc3)c3ccccc3)CC2)ccc1Cl	14.7%
CCOc1ccc(CN2CCN(C(=O)c3ccccc3)CC2)cc1	-39.5%
CC(C)(C)c1ccc(C(=O)N2CCCN(c3ccc([N+](=O)[O-])cn3)CC2)cc1	-72.3%
Cc1ccc(NC(=O)OCCN2CCN(S(=O)(=O)c3ccc(C)cc3)CCC2=O)cc1	-18.5%
CC(=O)c1cc2c(cc1N(C(=O)Cn1nnc3ccccc31)C(C(=O)NCCC(C)C)c1cccnc1)OCO2 (stereo not shown)	8.92%
CC(C)c1ccc(C2NC(=O)NC3=C2CCc2ccccc23)cc1 (stereo not shown)	-33.5%
CN(C)CCN(C)Cc1c2ccccc2c(CN(C)CCN(C)C)c2ccccc12	0.802%
CCCCNC(=O)c1cn(CC)c2ccc(S(=O)(=O)N3CCCCCC3)cc2c1=O	7.01%
CCN(CC)CCOC(=O)c1ccc(N)cc1.Cl	2.06%
O=C(/C=C/c1ccc([N+](=O)[O-])cc1)NCc1cccnc1	-42.7%
COc1ccc(CCNC(=O)C(=O)NCc2cccs2)cc1OC	8.95%
COc1ccc(-n2nc(C(=O)NCC(=O)NCCCN3CCN(C)CC3)c3ccccc3c2=O)cc1OC	18.9%
CC(C)c1ccc(S(=O)(=O)N2CCC(C(=O)NCC3(N(C)C)CCCCC3)CC2)cc1	-54.4%
COc1ccc(Cc2noc(CN(C)CCc3ccccc3)n2)cc1OC	7.3%
Cl.Clc1ccc(CSC2=NCCCN2)cc1Cl	-18.2%
C=CCNC(=S)N1CCOCC1	-1.69%
C/C(=N\NC(=O)c1ccccc1O)C1CC1	-62.2%

SMILES	hERG current change (%, negative = inhibition) at 10uM
CCC(Sc1ccc2nnc(-c3ccc(F)cc3)n2n1)C(=O)OC (stereo not shown)	-48.3%
Clc1ccc2c(c1)C(N1CCNCC1)Cc1ccccc1S2.O=C(O)/C=C\C(=O)O (stereo not shown)	-54.3%
CC1c2c([nH]c3ccccc23)CCC1C(=O)O (stereo not shown)	22.4%
COc1ccc(O)c(CN2CCCC(C(=O)Nc3cccc(-n4cccn4)c3)C2)c1 (stereo not shown)	-14.9%
CSc1ccc(C(=O)NCC(c2ccco2)N(C)C)cc1[N+](=O)[O-] (stereo not shown)	17.8%
Cc1ccc2c(c1)c(N=NC(N)=S)c(O)n2Cc1ccccc1	-1.71%
Cc1c(NC(=O)COC(=O)c2ccc(Br)o2)c(=O)n(-c2ccccc2)n1C	13.8%
O=C(CSc1ccccc1F)OCC(=O)N1CCN(C(=O)c2ccco2)CC1	-27.2%
O=C(Nc1ccc(S(=O)(=O)N2CCCCC2)cc1)c1ccc(=O)[nH]c1	7.49%
COc1ccccc1OCc1nc(Cc2ccc(Cl)cc2)no1	-31.4%
CCOC(=O)C1CCN(C(=O)c2ccc(OCC(=O)Nc3cccc(C(F)(F)F)c3)cc2)CC1	-55.5%
CCOC(=O)c1ccc(NC(=S)N(CCCN2CCCC(C)C2)Cc2ccco2)cc1 (stereo not shown)	-70.9%
CC(C)C[C@H]1CN=C(Nc2ccccc2)N1CC1CCC(C(C)(C)C)CC1 (stereo partly shown)	-78.3%
C/C(=N\NC(=O)CNc1ccc(F)cc1)c1cc2ccccc2o1	-26.6%
Cc1ccc(C(=O)c2c3ccc([N+](=O)[O-])cc3[n+]([O-])n2CCC[NH3+])cc1.O=C([O-])C(F)(F)F	-65.4%
Cc1ccc(NC(=O)CSc2nnc(CNC(=O)c3cccs3)o2)c(C)c1	6.79%
CCOC(=O)C1(Cc2cccc(F)c2)CCN(C2CCOCC2)CC1	-63.5%
O=C(CN1C(=O)c2ccccc2C1=O)Nc1cc(C(=O)O)cc(C(=O)O)c1	7.72%
Cc1ccccc1C(=O)N1CCN(c2ccc(NC(=O)c3cccs3)cc2)CC1	4.97%
